The nature of assay [1]: Nuclear factor erythroid 2-related factor 2/antioxidant responsive element (Nrf2/ARE) small molecule agonists: qHTS cell viability counter screen in human keratinocytes (AID 1919968; active = well fitted curve in the direction sought with a large enough effect in the repeat runs; an effect the other way counts as inactive or inconclusive; note: nearly all actives have a fitted effect of over 55% in size). The method, boiled down:
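After a 5 h attachment period, ARE-reporter keratinocytes were dosed with compounds in DMSO and then cultured 23 h at 37 C. Cell viability came from CellTiter-Fluor signal read after a further 1 h.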

In assay [2] the target is Gonadotropin-releasing hormone receptor (Homo sapiens) (UniProt P30968). Kind of assay: Human gonadotropin-releasing hormone receptor (GnRHR) small molecule agonists, calcium flux assay in GnRHR-HEK293 cells (AID 1920063). Note: nearly all actives have a fitted effect of over 35% in size. A digest of the protocol: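 We seeded human GnRHR-expressing HEK293 cells for 18 hours, loaded them with calcium dye for an hour at 37 C, added test compounds, and recorded fluorescence intensity kinetically for three minutes.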
A general note: Calcium flux is commonly read through the fluorescence of an indicator in the cells.

The target in assay [3] is KiSS-1 receptor (Homo sapiens) (UniProt Q969F8). Kind of assay: Human kisspeptin (KISS1R) small molecule agonists, calcium flux assay in KISS1R-HEK293 cells (AID 1920064; active = well fitted curve in the direction sought with a large enough effect in the repeat runs; an effect the other way counts as inactive or inconclusive). A digest of the protocol: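 Kinetic calcium assay, 1 s sampling over 3 min at Ex/Em 480/540, in HEK293 cells engineered with human KISS1R; compounds delivered in DMSO after 1 h dye loading.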
The nature of assay [4]: G protein-coupled receptor (GPCR) small molecule agonists, calcium flux assay: HEK293 wild type cell line counter screen (AID 1920065). The method, boiled down:
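Calcium-sensitive dye, loaded 1 h at 37 C into cells cultured 18 h, reports compound-evoked calcium release as fluorescence (Ex/Em 480/540), measured over 3 min. Agonist mode; 15-point titrations, triplicate.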

Assay [5] in a line: p53 small molecule agonists, cell-based qHTS assay with human liver microsomes (AID 1963577). A digest of the protocol:
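Compounds act here after metabolic activation: human liver microsomes and NADPH, both at 0.5 mg/mL final, were co-added to p53RE-bla cells. Incubation ran 16 h at 37 C, followed by LiveBLAzer detection.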
(Quantitative high-throughput screening tests each substance at several concentrations.)

Assay [6] can be described thus: p53 small molecule agonists, cell-based qHTS assay with rat liver microsomes (AID 1963578). A digest of the protocol: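 Read-out is beta-lactamase reporter fluorescence (LiveBLAzer, 2 h, room temperature, dark) in p53RE-bla cells treated 16 h at 37 C with compound, rat liver microsomes and NADPH, both 0.5 mg/mL final.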
Assay [7] in a line: p53 small molecule agonists, cell-based qHTS assay with human liver microsomes: qHTS cell viability counter screen (AID 1963579). Note: nearly all actives have a fitted effect of over 45% in size. The method, boiled down: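 Cells carrying the p53 response-element beta-lactamase reporter are treated for 16 h at 37 C with test compounds in the presence of human liver microsomes and NADPH (both 0.5 mg/mL final); ATP-based CellTiter-Glo luminescence then reports viability.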

The nature of assay [8]: p53 small molecule agonists, cell-based qHTS assay with rat liver microsomes: qHTS cell viability counter screen (AID 1963580). Note: nearly all actives have a fitted effect of over 45% in size. A digest of the protocol:
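p53RE-bla HCT-116 cells (4,000/well) rested 5 h at 37 C, then given Tox21 compounds in DMSO with rat liver microsomes (0.5 mg/mL final) plus NADPH (0.5 mg/mL final) for 16 h at 37 C. Viability read by CellTiter-Glo luminescence after 30 min at room temperature.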

Assay [9] in a line: p53 small molecule agonists, cell-based qHTS assay: qHTS cell viability counter screen (AID 1963581). Note: nearly all actives have a fitted effect of over 45% in size. A digest of the protocol:
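Following 5 h attachment, HCT-116 p53RE-bla cells took up compound for 16 h at 37 C; the reporter was read with B/G FRET substrate (2 h RT), and viability then via CellTiter-Glo ATP luminescence.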

In assay [10] the target is 5-hydroxytryptamine receptor 2A (Homo sapiens) (UniProt P28223). Kind of assay: 5-hydroxytryptamine receptor 2A (HTR2A) small molecule agonists, cell-based qHTS assay (AID 1963587). Note: nearly all actives have a fitted effect of over 30% in size. A digest of the protocol:
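HTR2A-CHO cells, plated 18 h at 37 C/5% CO2, dye-loaded 1 h at 37 C; compounds in DMSO added by pin tool (agonist mode). Intracellular calcium flux read as kinetic fluorescence on FDSS over 2 min at 1 s intervals.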

For assay [11], the target named is Muscarinic acetylcholine receptor M1 (Homo sapiens) (UniProt P11229). Kind of assay: Cholinergic receptor muscarinic 1 (CHRM1) small molecule antagonists, cell-based qHTS assay (AID 1963588). Note: nearly all actives have a fitted effect of over 40% in size. A digest of the protocol: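 CHRM1-CHO calcium-flux assay, antagonist mode. Cells were seeded 18 h, dye-loaded 1 h at 37 C and given compound for 5 min at RT, then acetylcholine was added at 50nM. FDSS fluorescence was read 3 min; 15 concentrations, three runs.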

Assay [12] shares this target. Kind of assay: Cholinergic receptor muscarinic 1 (CHRM1) small molecule agonists, cell-based qHTS assay (AID 1963589). Note: nearly all actives have a fitted effect of over 35% in size. A digest of the protocol: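 Measures agonist-induced intracellular calcium rise. Stable human CHRM1 CHO line, 1 h dye load at 37 C, compounds from DMSO, kinetic fluorescence read.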
The nature of assay [13]: cAMP Responsive Elements (CRE) small molecule agonists, cell-based qHTS assay (AID 1963590). The method, boiled down:
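A CRE-responsive beta-lactamase reporter in HEK 293T cells was used. Treatment ran 3 h at 37 C; detection used LiveBLAzer B/G FRET substrate for 2 h at room temperature.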

The nature of assay [14]: cAMP Responsive Elements (CRE) small molecule antagonists, cell-based qHTS assay (AID 1963591; active = well fitted inhibition curve with a large enough effect in the signal ratio in the repeat runs, not every such curve was filed as active; the % refers to the signal ratio). The method, boiled down: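 HEK293T cells carrying a CRE-driven beta-lactamase reporter receive compound and NKH477 (0.25 uM final) for 3 h. Fluorescence from LiveBLAzer B/G FRET substrate is read after 2 h at room temperature.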
For assay [15], the target named is Beta-2 adrenergic receptor (Homo sapiens) (UniProt P07550). Kind of assay: Adrenergic beta2 receptor (ADRB2) small molecule antagonists, cell-based qHTS assay (AID 1963592). Note: nearly all actives have a fitted effect of over 50% in size. Note: potency is the fitted concentration of half-maximal effect. The method, boiled down: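 Cells (CHO, stable ADRB2 overexpression) incubated 18-20hr at 37C; compounds added from DMSO; agonist mix (1nM isoproterenol, 100uM IBMX, 25uM Ro-20-1724) added; 0.5hr RT; d2-cAMP and anti-cAMP-cryptate added; 1hr RT; 665/615 nm read.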

Assay [16] has the same target. Kind of assay: Adrenergic beta2 receptor (ADRB2) small molecule agonists, cell-based qHTS assay (AID 1963593).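 Note: CHO cells stably overexpressing human ADRB2.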 The method, boiled down:
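CHO cells stably over-expressing ADRB2 were plated overnight at 37C, then dosed with compounds plus a stimulation mix containing 100uM IBMX and 25uM Ro-20-1724 for 0.5hr at room temperature. cAMP was measured by HTRF competition, 1hr.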

Assay [17] has as its target D(2) dopamine receptor (Homo sapiens) (UniProt P14416). Kind of assay: Dopamine D2 receptor (DRD2) small molecule antagonists, cell-based qHTS assay (AID 1963595; active = well fitted inhibition curve with a large enough effect in the signal ratio in the repeat runs, with a control signal flat; the % refers to the signal ratio). A digest of the protocol: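 In this cell-based antagonist screen, compounds act for 10 min at room temperature before a 30 min challenge with 12 nM quinpirole and 200 nM NKH477. cAMP is quantified by HTRF competition in DRD2-HEK293 cells containing 0.1 mM Ro20-1724.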

Assay [18] in a line: p53 small molecule agonists, cell-based qHTS assay (AID 1963582; active = well fitted activation curve with a large enough effect in the signal ratio in the repeat runs, not every such curve was filed as active; the % refers to the signal ratio; note: potency is the fitted concentration of half-maximal effect). A digest of the protocol:
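In this cell-based concentration-response screen, a p53 response element drives beta-lactamase; cells received DMSO-borne compounds after 5 h culture and were incubated a further 16 h before FRET substrate development.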

For assay [19], the target named is 5-hydroxytryptamine receptor 2A (Homo sapiens) (UniProt P28223). Kind of assay: 5-hydroxytryptamine receptor 2A (HTR2A) small molecule antagonists, cell-based qHTS assay (AID 1963586). Note: nearly all actives have a fitted effect of over 45% in size. The method, boiled down:
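Antagonist-mode intracellular calcium assay: DOI (4 nM) added after 5 min compound pre-incubation at room temperature to dye-loaded HTR2A-CHO cells. Fluorescence followed for 3 min, sampled every second.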

Assay [20] deals with D(2) dopamine receptor (Homo sapiens) (UniProt P14416). Nature of the assay: Dopamine D2 receptor (DRD2) small molecule agonists, cell-based qHTS assay (AID 1963594). Note: nearly all actives have a fitted effect of over 35% in size. The method, boiled down: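 HEK293 cells stably expressing DRD2 were cultured 24 h at 37 C, then given Ro20-1724 (0.1 mM final) and compounds for 10 min at room temperature. NKH477 (200nM) was then added for 30 min. cAMP was read by HTRF.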

Values without a mark were called inactive. Results filed as inconclusive are left out. Activity calls are given as the source filed them. Unless noted, calls come from the whole dose curve.

The values below come from PubChem BioAssay (Tox21).

KiSS-1 receptor (Homo sapiens), sequence (Q969F8 whole entry, looked up): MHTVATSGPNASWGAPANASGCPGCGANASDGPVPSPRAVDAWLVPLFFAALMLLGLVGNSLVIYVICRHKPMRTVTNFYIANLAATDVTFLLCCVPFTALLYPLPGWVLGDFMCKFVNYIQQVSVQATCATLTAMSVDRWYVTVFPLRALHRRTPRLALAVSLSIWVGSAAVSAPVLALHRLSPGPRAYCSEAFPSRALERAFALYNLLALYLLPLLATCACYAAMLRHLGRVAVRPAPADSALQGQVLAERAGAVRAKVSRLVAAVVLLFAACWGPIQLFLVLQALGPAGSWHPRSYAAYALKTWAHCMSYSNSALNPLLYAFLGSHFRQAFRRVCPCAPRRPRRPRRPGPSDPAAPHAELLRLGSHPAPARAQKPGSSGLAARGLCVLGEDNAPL
D(2) dopamine receptor (Homo sapiens), sequence (P14416 whole entry, looked up): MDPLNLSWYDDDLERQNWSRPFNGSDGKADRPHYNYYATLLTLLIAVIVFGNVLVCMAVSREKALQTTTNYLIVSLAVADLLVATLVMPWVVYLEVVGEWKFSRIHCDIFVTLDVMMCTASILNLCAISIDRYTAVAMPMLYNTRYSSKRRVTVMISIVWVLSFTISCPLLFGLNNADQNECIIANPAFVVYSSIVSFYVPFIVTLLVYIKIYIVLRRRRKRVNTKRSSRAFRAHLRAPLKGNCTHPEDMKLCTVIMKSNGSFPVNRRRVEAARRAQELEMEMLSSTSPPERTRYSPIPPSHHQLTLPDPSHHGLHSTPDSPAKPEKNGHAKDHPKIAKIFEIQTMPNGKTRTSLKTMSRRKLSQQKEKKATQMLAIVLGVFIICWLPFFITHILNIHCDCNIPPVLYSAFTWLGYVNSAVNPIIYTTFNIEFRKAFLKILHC
5-hydroxytryptamine receptor 2A (Homo sapiens), sequence (P28223 whole entry, looked up): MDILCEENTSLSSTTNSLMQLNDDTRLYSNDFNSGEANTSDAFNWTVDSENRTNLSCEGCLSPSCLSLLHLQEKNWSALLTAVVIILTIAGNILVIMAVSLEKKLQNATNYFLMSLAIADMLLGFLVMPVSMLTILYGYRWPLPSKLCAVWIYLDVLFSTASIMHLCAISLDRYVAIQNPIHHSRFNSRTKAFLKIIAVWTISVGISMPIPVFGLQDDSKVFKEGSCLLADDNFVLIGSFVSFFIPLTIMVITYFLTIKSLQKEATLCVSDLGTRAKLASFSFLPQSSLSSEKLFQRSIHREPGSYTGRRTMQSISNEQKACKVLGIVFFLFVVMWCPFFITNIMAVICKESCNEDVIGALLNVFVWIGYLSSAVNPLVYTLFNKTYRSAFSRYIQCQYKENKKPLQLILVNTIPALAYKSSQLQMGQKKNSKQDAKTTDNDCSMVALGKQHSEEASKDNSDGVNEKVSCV
Muscarinic acetylcholine receptor M1 (Homo sapiens), sequence (P11229 whole entry, looked up): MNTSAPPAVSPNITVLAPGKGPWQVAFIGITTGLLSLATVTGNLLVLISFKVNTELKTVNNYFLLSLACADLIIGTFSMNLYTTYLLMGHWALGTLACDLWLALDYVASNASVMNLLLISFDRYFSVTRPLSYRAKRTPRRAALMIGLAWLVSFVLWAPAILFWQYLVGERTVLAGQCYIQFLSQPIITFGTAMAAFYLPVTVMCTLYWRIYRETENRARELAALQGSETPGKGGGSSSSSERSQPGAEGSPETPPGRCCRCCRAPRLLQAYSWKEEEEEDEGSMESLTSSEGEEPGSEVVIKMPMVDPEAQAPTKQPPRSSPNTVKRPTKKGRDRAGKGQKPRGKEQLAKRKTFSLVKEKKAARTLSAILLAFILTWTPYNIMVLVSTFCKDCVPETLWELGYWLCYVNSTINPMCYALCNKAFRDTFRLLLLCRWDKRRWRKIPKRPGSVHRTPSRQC
Beta-2 adrenergic receptor (Homo sapiens), sequence (P07550 whole entry, looked up): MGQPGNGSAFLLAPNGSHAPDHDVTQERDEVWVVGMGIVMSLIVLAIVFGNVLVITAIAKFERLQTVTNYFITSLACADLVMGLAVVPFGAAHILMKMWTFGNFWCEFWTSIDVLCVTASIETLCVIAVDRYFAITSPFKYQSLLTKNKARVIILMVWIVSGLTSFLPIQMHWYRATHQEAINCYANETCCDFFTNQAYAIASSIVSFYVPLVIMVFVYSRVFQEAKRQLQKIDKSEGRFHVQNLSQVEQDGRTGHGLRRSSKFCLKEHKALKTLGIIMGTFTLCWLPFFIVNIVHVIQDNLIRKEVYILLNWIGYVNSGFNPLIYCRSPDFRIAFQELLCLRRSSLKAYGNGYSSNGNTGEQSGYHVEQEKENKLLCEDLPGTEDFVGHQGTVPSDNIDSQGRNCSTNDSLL
Gonadotropin-releasing hormone receptor (Homo sapiens), sequence (P30968 whole entry, looked up): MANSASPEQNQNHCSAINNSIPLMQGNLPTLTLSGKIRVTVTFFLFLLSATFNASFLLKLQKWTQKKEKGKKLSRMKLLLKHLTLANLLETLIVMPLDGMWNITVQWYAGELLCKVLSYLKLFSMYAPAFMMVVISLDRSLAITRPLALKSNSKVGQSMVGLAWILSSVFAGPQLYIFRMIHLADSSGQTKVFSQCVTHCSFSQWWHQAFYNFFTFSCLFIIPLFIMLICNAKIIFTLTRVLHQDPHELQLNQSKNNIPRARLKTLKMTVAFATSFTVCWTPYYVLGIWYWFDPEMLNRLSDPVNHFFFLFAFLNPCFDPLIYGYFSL

With `O=S1(=O)OCCO1`, the Potency result in assay [1], in assay [2], in assay [3], in [4], in [5] and in assay [6] was “inactive” each time. Besides, the Potency entry in assay [7], in assay [8], in assay [9], in [10], in assay [11] and in [12] was “inactive” each time. Besides, the Potency entry in [13], in assay [14], in [15], in [16] and in assay [17] was “inactive” each time.

With `O=C(NC(=O)c1c(F)cccc1F)Nc1cc(Cl)c(Oc2ncc(C(F)(F)F)cc2Cl)c(Cl)c1`, the Potency entry in [1], in assay [2], in [3], in assay [4], in assay [5] and in assay [6] was “inactive” each time. The Potency result in assay [7], in [9], in assay [19], in assay [11], in [12] and in assay [15] was “inactive” in each case. In addition, the Potency entry in [16], in assay [20] and in assay [17] was “inactive” in each case. In [18], the Potency was 17.5 µM (active).

Turning to `CCOC(=O)N(C)C(=O)CSP(=S)(OCC)OCC`, the Potency result in [1], in assay [2], in assay [3], in assay [4], in assay [5] and in assay [6] was “inactive” each time. The Potency result in [7], in [9], in assay [18], in [19], in assay [10] and in [12] was “inactive” throughout. The Potency entry in assay [13], in assay [15], in assay [20] and in [17] was “inactive” each time.

As to `O=C(NC(=O)c1c(F)cccc1F)Nc1cc(Cl)c(OC(F)(F)C(F)F)c(Cl)c1`, the Potency result in assay [1], in assay [2], in assay [3], in [4], in assay [5] and in [6] was “inactive” in each case. Moreover, the Potency entry in [7], in [18], in [19], in assay [10], in [12] and in [13] was “inactive” each time. Also, the Potency result in [14], in assay [15], in [20] and in [17] was “inactive” each time.

For `Oc1ccc2[nH]cc(CCCCN3CC=C(c4ccccc4)CC3)c2c1`, the Potency result in [1], in assay [2], in [3], in [4], in [5] and in assay [6] was “inactive” in each case. The Potency result in assay [7], in assay [8], in assay [18], in assay [10], in assay [11] and in [12] was “inactive” in each case. Also, in assay [17], the Potency result was “inactive”. For the same compound, the Potency in assay [15] is 26.6 µM (active).

In the case of `C#CC(O)(C=CCl)CC` (centres undefined), the Potency result in assay [1], in assay [2], in assay [3], in assay [4], in assay [5] and in [6] was “inactive” throughout. Moreover, the Potency entry in assay [7], in assay [8], in [18], in assay [10], in assay [11] and in assay [12] was “inactive” in each case. The Potency result in assay [13], in [14], in assay [15], in assay [16], in [20] and in assay [17] was “inactive” throughout.

`SCc1ccccc1`: the Potency entry in assay [1], in assay [2], in assay [3], in [4], in assay [5] and in assay [6] was “inactive” each time. For the same compound, the Potency entry in assay [8], in assay [9], in assay [18], in [10], in assay [11] and in assay [13] was “inactive” each time. Further, the Potency entry in assay [14], in [15] and in assay [17] was “inactive” in each case.

On to `Cc1cc(C)c(C(=O)P(=O)(C(=O)c2c(C)cc(C)cc2C)c2ccccc2)c(C)c1`, for which the Potency result in assay [1], in assay [2], in assay [3], in [4], in assay [5] and in assay [6] was “inactive” throughout. For the same compound, the Potency entry in assay [7], in assay [8], in assay [9], in assay [10], in [11] and in [12] was “inactive” in each case. Further, the Potency entry in [13], in assay [15], in assay [16], in [20] and in [17] was “inactive” throughout.
